Compound activity from PubChem BioAssay.
Shown are actives, neighbours in structure and some others; about 18% of the full set was active somewhere.
TDP1 cell noCPT: qHTS for Inhibitors of human tyrosyl-DNA phosphodiesterase 1 (TDP1): qHTS in cells in absence of CPT; Potency, µM (top dose mostly 46.2 µM), for the others: at the highest dose activity change, negative = growth inhibition, hits mostly inhibitors; 15% of 420,000 active; DT40 Tdp1-/- hTDP1 cells, no CPT, ATP luminescence, 48 h; AID 686978, 2013; further: potency means the concentration at half of the fitted maximal effect; nearly all actives have a fitted effect of over 55% in size
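Compound effects on proliferation are scored in DT40 Tdp1-/-;hTDP1 cells in the absence of CPT. ATP levels (CellTiter-Glo luminescence) are recorded after a ≥48 hr, 37 °C incubation.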
RORg inh: inhibitors of mouse ROR gamma transcriptional activity | Drosophila S2 Gal4-RORgamma UAS-luciferase reporter, 20 h | AID 2551 | Potency, µM (doses to about 53.6 µM), for the others: top-dose activity change, negative = inhibition, most hits filed as inhibitors | 5.4% of 310,000 active; further: potency means the concentration at half of the fitted maximal effect; nearly all actives have a fitted effect of over 60% in size
Target sequence (P51450 whole entry, looked up, the tested form may be a part): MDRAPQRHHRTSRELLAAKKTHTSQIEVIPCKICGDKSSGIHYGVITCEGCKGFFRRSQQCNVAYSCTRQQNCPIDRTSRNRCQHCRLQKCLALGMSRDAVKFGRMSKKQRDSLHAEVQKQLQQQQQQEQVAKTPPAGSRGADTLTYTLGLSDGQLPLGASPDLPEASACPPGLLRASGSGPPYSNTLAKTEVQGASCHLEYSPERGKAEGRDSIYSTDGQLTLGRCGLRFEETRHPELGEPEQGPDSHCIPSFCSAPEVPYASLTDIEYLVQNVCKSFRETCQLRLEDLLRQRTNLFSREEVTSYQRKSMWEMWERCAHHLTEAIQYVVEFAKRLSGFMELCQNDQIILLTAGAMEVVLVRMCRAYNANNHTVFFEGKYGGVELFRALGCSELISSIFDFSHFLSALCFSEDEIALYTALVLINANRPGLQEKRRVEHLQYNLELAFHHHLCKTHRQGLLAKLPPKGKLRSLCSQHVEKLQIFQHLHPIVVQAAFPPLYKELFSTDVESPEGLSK
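In this cell-based reporter format, copper sulfate (700 uM final) drives Gal4–ROR gamma fusion expression from a metallothionein promoter in Drosophila Schneider cells; compounds preincubated 1 hr, reporter read after 20 hr at ambient temperature.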
Gal4-VP16 FLuc: inhibits Gal4-VP16 luciferase reporter, ROR gamma counter-screen | Drosophila S2 Gal4-VP16 UAS-luciferase, luminescence, 20 h | Potency, µM (doses to about 53.6 µM), without a hit: top-dose activity, negative = inhibition, most hits filed as inhibitors | 3.5% of 310,000 active | AID 2546;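 further: Gal4-VP16 expression switched on by copper sulfate through the metallothionein promoter; potency means the concentration at half of the fitted maximal effect; nearly all actives have a fitted effect of over 50% in size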
DT40 TDP1 CPT: growth inhibition of DT40 Tdp1-/-;hTDP1 cells with camptothecin (screen for TDP1 inhibitors). chicken DT40 Tdp1-/-;hTDP1 cells + 20 nM CPT, ATP luminescence, 48 h. Potency, µM (doses to about 46.2 µM), for inactives: top-dose activity change, negative = growth inhibition, actives largely listed as inhibitors. 12% of 420,000 active. AID 686979; further: potency means the concentration at half of the fitted maximal effect; nearly all actives have a fitted effect of over 55% in size
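Chicken DT40 Tdp1-/- cells stably complemented with human TDP1 were seeded at 400 cells/well in medium containing 20 nM camptothecin, exposed to pin-transferred compounds, and grown at 37 °C for at least 48 hr. Viability was read as ATP luminescence.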
IL1B secr inh: blocks inflammasome-driven IL-1 beta release; THP-1 LPS/ATP IL-1B secretion, AlphaLISA, 16 h; stronger effect = lower value; activity change, % at 57.5 µM; 4.7% of 360,000 active; in the data active means activity change below about -50%; inconclusive means mostly about -30% to -49%
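Secreted IL-1B measured by AlphaLISA bead assay after 16 h compound exposure of THP-1 cells; compounds (final up to 57.5 uM) added 1 h before LPS (250 ng/mL) and ATP (1.25 mM) stimulation; lower signal means less secretion.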
LDHA inh: blocks human lactate dehydrogenase A. purified LDHA, NADH/diaphorase-resazurin fluorescence; stronger effect = lower value. 0.15% of 480,000 active. activity change, % (values are at about 110 or 230 µM). AID 1347041; in the data active means activity change below about -30%; inconclusive means mostly about -25% to -30%;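 further: plate controls were DMSO wells for no effect and wells without enzyme for full effect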
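Enzyme activity of human lactate dehydrogenase 5 (2 nM; 0.06 mM NADH, 0.2 mM pyruvate, 5 min, RT) is measured via a resazurin/diaphorase fluorescence readout of residual NADH.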
An asterisk follows results filed as active; i = inactive; ? = inconclusive; / = not tested or not shown; [ ] = remark or other dose. Unless noted, the call rests on the fitted dose curve; in most records, active means well fitted curve in the direction sought with a large enough effect; inconclusive means small, poorly fitted or top-dose-only effect, or another doubt; inactive means no such curve, though single readings can be large; an effect the other way counts as inactive or inconclusive. Unless noted, on the % scale 0 is the no-effect control and ±100 the full control effect.

SMILES	TDP1 cell noCPT	RORg inh	Gal4-VP16 FLuc	DT40 TDP1 CPT	IL1B secr inh	LDHA inh
CC(C)C(C(=O)Nc1nc2ccc(S(C)(=O)=O)cc2s1)c1ccc(Cl)cc1 (stereo unspecified)	/	/	/	/	/	-6.9
c1ccc2c(C3=NNC(=NC4CC4)SC3)c[nH]c2c1	?	10µM*	10µM*	?	-96.1*	-0.8
O=C(NCCCCc1ccccc1)c1cccc(NC(=O)C2CCCCC2)c1	25.9µM*	/	/	?	0.0	-5.4
Cc1[nH]n(-c2ccc([N+](=O)[O-])cc2)c(=O)c1C=NCCc1c(C)[nH]c2ccccc12	16.4µM*	16.5%	1.1%	16.4µM*	0.0	0.1
CCN1CCCc2cc(CN(CCN3CCOCC3)C(=S)Nc3ccc(C)cc3)ccc21	18.4µM*	3.55µM*	-20.5%[10 µM]	29.1µM*	4.3	-7.7
COc1cccc(NC(=O)N2CCc3nc(NCc4cccc(Oc5ccccc5)c4)ncc3C2)c1	20.6µM*	/	/	10.3µM*	34.2	2.9
CC(=O)Nc1sc2c(c1-c1nc3ccccc3s1)CCSC2	/	/	/	/	/	4.7
CN1c2ccccc2C2(C)CCCC3=Cc4cc([N+](=O)[O-])cc([N+](=O)[O-])c4OC312 (stereo unspecified)	23.1µM*	2.7%	?	14.6µM*	-1.7	2.2
COc1ccc(N2CC(O)=C(c3nc(-c4ccc(F)cc4)cs3)C2=N)cc1OC	18.4µM*	?	1.3%	?	-1.2	-9.0
NC1=NC(=Nc2ccc(S(=O)(=O)N3CCOCC3)cc2)c2ccccc21	-76.6%	1.1%	-2.2%	?	-50.8*	1.3
CCCCCN1CCN(c2nc3c(c(=O)[nH]c(=O)n3C)n2Cc2ccc(Cl)c(Cl)c2)CC1	/	/	/	/	/	-7.7
Cn1c(=O)c2cc(NC(=O)NCc3ccccc3)ccc2n1Cc1cccc(C(F)(F)F)c1	?	/	/	?	22.5	3.3
Cc1ccc(-c2noc(C3CCCN(C(=O)c4cccc(F)c4)C3)n2)cc1 (stereo unspecified)	29.1µM*	/	/	?	-4.9	-2.5
CC(=O)c1cnn(-c2c(Cl)cc(Cl)cc2Cl)c1C	18.4µM*	11.0%	-0.9%	16.4µM*	9.7	-2.6
COCc1ccc(C(=O)NCC2(N3CCCCC3)CCCCC2)cc1	23.1µM*	-4.9%	-6.5%	?	5.5	-15.5
CCOC(=O)c1sc(NC(C)CC)nc1C(F)(F)F (stereo unspecified)	/	/	/	/	/	-8.2
O=C(Nc1cccn(Cc2c(Cl)cccc2Cl)c1=O)c1c(Cl)cccc1Cl	?	24.9%	-8.6%	?	?	-2.7
Fc1c(F)c(F)c(CSc2nc3ccccc3[nH]2)c(F)c1F	-13.2%	19.0%	21.2%	-17.8%	-22.3	-5.2
CCc1cc(C(c2ccccc2OC)N2CCN(C)CC2)c(NC(=O)c2ccco2)s1 (stereo unspecified)	/	/	/	/	/	-14.2
COc1ccc([C@H]2/C=C\CN(S(=O)(=O)c3ccc(C)cc3)[C@@H](C)C(=O)N2Cc2ccc(F)cc2)cc1	?	/	/	18.4µM*	26.0	-0.2
Cc1cc(C)c2nc(N3CCN(C(=O)CCS(=O)(=O)c4ccccc4)CC3)sc2c1	/	/	/	/	/	5.8
O=C(CN1CCN(C(=O)CCNS(=O)(=O)c2ccc3ccccc3c2)CC1)Nc1cccc(F)c1	/	/	/	/	/	0.4
O=C(CN1CCCC1)Nc1ccc(OCc2ccccc2)cc1	?	27.4%	1.7%	-14.8%	?	-0.4
